From PubChem BioAssay
Calls of active or inactive are those of the source. Unless noted, no rule for the calls is given here.

Assays:
[1] = HepG2 liver cancer cell viability effects, profiling panel, resazurin fluorescence, 24 h, PK04 Diversity Set (AID 1172); conditions: higher = more signal
[2] = basal S. cerevisiae growth modulation, no modifier, primary screen, OD600, strain BY4716, 24 h, basal condition (AID 1173); conditions: OD600, 24 h, higher = more signal, called active from +8 up or from −8 down
[3] = MM1S myeloma cell viability, profiling panel, resazurin fluorescence, basal, 24 h, PK04 Diversity Set (AID 1174); conditions: higher = more signal, called active from +8 up or from −8 down;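 also: MM1S multiple myeloma cell line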
[4] = biological target: Dihydroorotate dehydrogenase (quinone), mitochondrial (Plasmodium falciparum (isolate 3D7)) (UniProt Q08210); experiment: PfDHODH enzyme inhibitors, primary screen, biochemical, C-terminal His tag, absorbance 600 nm (AID 1175); conditions: DCIP absorbance 600 nm, higher = more signal, called active from +8 up or from −8 down;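 also: recombinant parasite enzyme with a five histidine tag at its C terminus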
[5] = P. aeruginosa biofilm formation inhibitors, primary screen, strain PAO1, LB-PBS medium, absorbance 600 nm (AID 1176); conditions: P. aeruginosa PAO1 growth/biofilm, A600, 12 h; higher = more signal
[6] = S. cerevisiae RM11-1a growth modifiers, primary screen, strain RM11-1a, OD600, basal, 24 h (AID 1177); conditions: OD600, 24 h, higher = more signal, called active from +8 up or from −8 down;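 also: cultures grown under basal conditions with no added stressor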
[7] = E. coli acrAB mutant growth effects, primary screen, E. coli filamentation inducers, strain DRC39, OD650, 24 h (AID 1178); conditions: higher = more signal, called active from +8 up or from −8 down;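 also: growth measured as culture turbidity by optical density at 650 nm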
[8] = E. coli acrAB mutant growth effects, primary screen, E. coli filamentation inducers, strain DRC39, OD650, 48 h (AID 1179);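 also: screen aims at cell division blockers that make cells filament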; conditions: E. coli DRC39 delta-acrAB growth, higher = more signal, called active from +8 up or from −8 down
[9] = RPMI8226 myeloma cell viability, profiling panel, resazurin fluorescence, basal, 24 h, PK04 Diversity Set (AID 1180); conditions: higher = more signal;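 also: RPMI8826 multiple myeloma cell line at 5000 cells per well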
[10] = biological target: E3 ubiquitin-protein ligase XIAP (Homo sapiens) (UniProt P98170); experiment: XIAP binders, primary screen, biophysical, small-molecule microarray, fluorescence 635 nm (AID 1181); conditions: small-molecule microarray binding, higher = more signal;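 also: score merges 667 nm emission and signal to noise over triplicate slides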
[11] = system: XIP peptide (Xip251-270) binding; experiment: small-molecule binders of XIP peptide, primary screen, biochemical, small-molecule microarray, fluorescence 635/667 nm, 0.1 µg/mL protein (AID 1182); conditions: fluorescent protein binding, 635 nm, higher = more signal, called active from +8 up or from −8 down
XIP peptide (Xip251-270) = experiment: small-molecule binders of XIP peptide, primary screen, biochemical, small-molecule microarray, fluorescence 635/667 nm, 0.5 µg/mL protein (AID 1183); conditions: small-molecule microarray binding, fluorescence 635 nm; higher = more signal
[12] = Plasmodium falciparum growth inhibition, primary screen, strain 3D7, DAPI fluorescence, 100 nL (AID 1184);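 also: parasites grown inside human red blood cells in medium with human serum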; conditions: P. falciparum 3D7 growth, 3 d, higher = more signal
[13] = biological target: Homeobox protein Hox-A13 (Mus musculus) (UniProt Q62424); experiment: inhibitors of HoxA13-DNA binding, primary screen, biochemical, fluorescence polarization, labeled oligonucleotide (AID 1185); conditions: 15 min, higher = more signal, called active from +8 up or from −8 down
[14] = inhibitors of hydroxyurea-induced Chk1 phosphorylation, primary screen, imaging, HeLa, phospho-Chk1 antibody, percent positive cells (AID 1186); conditions: hydroxyurea-induced phospho-Chk1 immunofluorescence imaging, higher = more signal
[15] = inhibitors of hydroxyurea-induced Chk1 phosphorylation, primary screen, imaging, HeLa, phospho-Chk1 nuclear intensity (AID 1187); conditions: hydroxyurea-induced phospho-Chk1 immunofluorescence imaging, higher = more signal

Homeobox protein Hox-A13 (Mus musculus), sequence (Q62424 whole entry, looked up): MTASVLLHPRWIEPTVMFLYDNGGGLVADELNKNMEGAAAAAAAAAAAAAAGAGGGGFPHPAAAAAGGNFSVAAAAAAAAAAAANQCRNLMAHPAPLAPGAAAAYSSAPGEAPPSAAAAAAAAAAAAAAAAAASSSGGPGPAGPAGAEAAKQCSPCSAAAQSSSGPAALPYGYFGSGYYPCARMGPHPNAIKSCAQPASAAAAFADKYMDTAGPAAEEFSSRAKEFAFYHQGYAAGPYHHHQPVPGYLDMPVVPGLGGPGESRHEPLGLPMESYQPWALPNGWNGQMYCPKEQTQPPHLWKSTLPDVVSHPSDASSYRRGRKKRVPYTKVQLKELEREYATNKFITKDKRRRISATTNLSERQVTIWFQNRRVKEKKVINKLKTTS
Dihydroorotate dehydrogenase (quinone), mitochondrial (Plasmodium falciparum (isolate 3D7)), sequence (Q08210 whole entry, looked up): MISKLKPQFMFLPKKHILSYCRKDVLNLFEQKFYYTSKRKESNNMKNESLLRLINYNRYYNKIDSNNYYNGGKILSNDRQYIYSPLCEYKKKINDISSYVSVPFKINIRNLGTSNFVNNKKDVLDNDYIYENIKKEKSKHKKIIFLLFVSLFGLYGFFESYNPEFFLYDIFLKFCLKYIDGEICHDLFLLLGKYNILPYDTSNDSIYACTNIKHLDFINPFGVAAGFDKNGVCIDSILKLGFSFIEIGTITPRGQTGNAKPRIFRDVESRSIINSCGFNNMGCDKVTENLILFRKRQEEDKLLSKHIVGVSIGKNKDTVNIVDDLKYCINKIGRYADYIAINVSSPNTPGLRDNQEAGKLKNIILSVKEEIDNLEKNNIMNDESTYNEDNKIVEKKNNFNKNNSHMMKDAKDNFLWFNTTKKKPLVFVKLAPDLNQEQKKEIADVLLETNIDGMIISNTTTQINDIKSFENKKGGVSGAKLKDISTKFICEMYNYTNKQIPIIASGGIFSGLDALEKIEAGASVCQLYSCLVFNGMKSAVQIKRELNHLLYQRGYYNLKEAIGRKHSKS
E3 ubiquitin-protein ligase XIAP (Homo sapiens), sequence (P98170 whole entry, looked up): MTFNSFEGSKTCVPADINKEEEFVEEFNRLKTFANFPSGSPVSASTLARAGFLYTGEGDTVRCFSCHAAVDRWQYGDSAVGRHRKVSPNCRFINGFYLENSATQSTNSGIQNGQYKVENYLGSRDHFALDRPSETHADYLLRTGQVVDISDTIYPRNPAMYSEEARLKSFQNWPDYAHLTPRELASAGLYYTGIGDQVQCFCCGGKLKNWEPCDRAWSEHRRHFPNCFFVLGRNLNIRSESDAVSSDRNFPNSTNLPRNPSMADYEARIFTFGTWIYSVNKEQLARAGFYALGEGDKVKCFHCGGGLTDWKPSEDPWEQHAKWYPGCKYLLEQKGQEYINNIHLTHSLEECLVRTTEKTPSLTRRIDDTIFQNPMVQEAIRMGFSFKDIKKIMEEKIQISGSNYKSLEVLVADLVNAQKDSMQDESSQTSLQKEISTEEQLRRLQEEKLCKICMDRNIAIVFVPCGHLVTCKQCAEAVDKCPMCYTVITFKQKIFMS

SMILES | z-score [1] | z-score [2] | z-score [3] | composite z-score [4] | z-score [5] | z-score [6] | z-score [7] | z-score [8] | z-score [9] | composite z-score [10] | composite z-score [11] | composite z-score (XIP peptide (Xip251-270)) | z-score [12] | z-score [13] | z-score [14] | z-score [15]
C=C(C(=O)CC[C@@H](OC(=O)c1ccccc1-c1ccccc1C(=O)O)c1cccc(OCCO)c1)C(C)C | 0.821 | -1.96 (inactive) | 1 (inactive) | -1.26 (inactive) | 0.661 (inactive) | -0.364 (inactive) | 0.546 (inactive) | 0.332 (inactive) | 1.82 | 0.112 | 0.0145 (inactive) | 0.25 | -2.01 | -4.86 (inactive) | -0.0826 (inactive) | -0.0465 (inactive)
COc1cc2c(cc1O)C(C)N(Cc1sc3ccccc3c1Cl)CC2 (centres undefined) | 0.311 | -0.961 (inactive) | 0.0446 (inactive) | -2.64 (inactive) | 0.668 (inactive) | -0.123 (inactive) | 1.14 (inactive) | 0.717 (inactive) | -0.0875 | -0.148 | -0.173 (inactive) | 0.547 | -1.37 | -3.39 (inactive) | -0.632 (inactive) | -0.817 (inactive)
CC[C@@H](O[Si](C#C[Si](C(C)C)(C(C)C)C(C)C)(C(C)C)C(C)C)c1cn([C@H](CO)Cc2ccccc2)nn1 | 1.03 | 1.79 (inactive) | 0.604 (inactive) | -0.572 (inactive) | 0.183 (inactive) | 0.959 (inactive) | -0.316 (inactive) | 0.413 (inactive) | 1.24 | -0.207 | -0.0433 (inactive) | 0.411 | -0.348 | -1.31 (inactive) | -0.058 (inactive) | -0.0008 (inactive)
COc1ccc(CCNC(=O)[C@@]2(C)c3ccccc3C(=O)N(Cc3ccc(OC(F)(F)F)cc3)[C@H]2c2ccc(CO)cc2)cc1 | 1.4 | -0.553 (inactive) | 0.979 (inactive) | -0.0074 (inactive) | 1.05 (inactive) | 0.362 (inactive) | 0.0466 (inactive) | -0.657 (inactive) | 1.3 | -0.031 | 1.06 (inactive) | 0.666 | -1.21 | -4.22 (inactive) | -0.141 (inactive) | -0.102 (inactive)
CN(C)C(=O)[C@]1(CCS(=O)(=O)c2ccccc2)N=C(c2ccc(OCCCO)cc2)O[C@@H]1c1ccccc1CN=[N+]=[N-] | 1.46 | 0.705 (inactive) | 0.273 (inactive) | 0.37 (inactive) | 0.743 (inactive) | 0.3 (inactive) | 0.293 (inactive) | -0.373 (inactive) | -0.0461 | 0.558 | 0.556 (inactive) | 0.816 | -2.13 | -4.39 (inactive) | -0.376 (inactive) | -0.0306 (inactive)
O=C1C[C@@](C(=O)NCC(F)(F)F)(c2ccc([N+](=O)[O-])cc2)[C@@H](c2ccc(CO)cc2I)N1CC12CC3CC(CC(C3)C1)C2 | -4.52 | -1.42 (inactive) | -7.22 (inactive) | -1.13 (inactive) | 1.11 (inactive) | -0.355 (inactive) | 0.213 (inactive) | 1.29 (inactive) | -6.47 | -0.0287 | 2.08 (inactive) | 0.797 | -1.23 | -2.47 (inactive) | -0.353 (inactive) | -0.245 (inactive)
CC(C)c1ccc(NN2C(C(O)c3ccccc3)C=CC3C(=O)N(c4ccccc4)C(=O)C32)cc1 (centres undefined) | 0.685 | -1.79 (inactive) | -2.57 (inactive) | 1.25 (inactive) | 1.16 (inactive) | 1.58 (inactive) | 0.493 (inactive) | 0.289 (inactive) | 0.039 | -0.0669 | 0.542 (inactive) | 0.602 | -0.164 | -1.36 (inactive) | -1.43 (inactive) | -1.77 (inactive)
COCCOC(=O)N1C(=O)[C@@]2(c3cc(C#CC4=CCCCC4)ccc31)[C@H](c1ccc(O)cc1)N1[C@H](c3ccccc3)[C@H](c3ccccc3)OC(=O)[C@H]1[C@@H]2C(=O)N1CCc2cc(OC)c(OC)cc2C1 | 0.291 | 0.0658 (inactive) | -0.671 (inactive) | -0.0425 (inactive) | 0.902 (inactive) | 0.432 (inactive) | -0.184 (inactive) | -0.119 (inactive) | -0.161 | -0.0434 | 2.12 (inactive) | 0.556 | -2.06 | 0.0698 (inactive) | 0.301 (inactive) | 0.404 (inactive)
C=C[C@H](OC)[C@@H](O)c1ccc(OC)c(O)c1 | 0.0143 | -0.506 (inactive) | 0.546 (inactive) | 0.255 (inactive) | 0.65 (inactive) | -0.0878 (inactive) | 0.37 (inactive) | 0.905 (inactive) | 0.252 | -0.289 | -1.51 (inactive) | 1.1 | -0.874 | -1.36 (inactive) | 0.171 (inactive) | 0.705 (inactive)
